D1 PAM: potentiators of human D1 dopamine receptor; P21728; actives 0.036% (n = 360,000); HEK293 TREx D1 cells, calcium flux, dopamine EC20 potentiation; potentiation, % at 10 µM; in the data active = potentiation above about 30%
GALK inh: inhibitors of human galactokinase; Purified GALK, Kinase-Glo residual ATP luminescence; Potency, µM (highest dose often 57.5 µM), hits mostly inhibitors; actives 0.007% (n = 270,000)
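GALK at 5 nM final was combined with compound, 35 uM ATP and 100 uM galactose in HEPES pH8.0 with MgCl2 and DTT. The reaction ran one hour at room temperature before luminescent ATP detection.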
Eya2 phos inh: blocks the phosphatase activity of human Eya2; O00167; recombinant Eya2, OMFP fluorescence dephosphorylation (OMFP is methylfluorescein phosphate); Potency, µM (top dose mostly 76.9 µM), most hits filed as inhibitors; actives 0.006% (n = 330,000); AID 488837
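Eya2 (0.2 uM) preincubated 10 min at ambient with compound, then OMFP substrate added at 50 uM; 10 min reaction in 50 mM HEPES pH 7.5, 50 mM NaCl, 5 uM MgCl2, 0.05% BSA, 1 mM DTT. Fluorescence read at Ex 485/Em 525 nm.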
D1 antag: antagonists of human D1 dopamine receptor; activity change, negative = inhibition, % at 10 µM; HEK293 TREx D1 cells, calcium flux, dopamine EC80; hits give low values; actives 3.2% (n = 360,000); in the data active = activity change below about -30%
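Calcium flux readout: force-coupled, inducible Hek293 Trex D1 line, cells induced overnight at 30 C with tetracycline, dye-loaded 30–90 min at RT. Antagonism scored against EC80 dopamine challenge given 180 s after compound.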
USP2a block: inhibitors of human ubiquitin-specific protease USP2a. actives 0.01% (n = 330,000). USP2 core, Ub-CHOP2 coupled fluorogenic reporter, 485/531. O75604. Potency, µM (titrated, usually from 38.3 µM), most hits filed as inhibitors
Target sequence (O75604 whole entry, looked up): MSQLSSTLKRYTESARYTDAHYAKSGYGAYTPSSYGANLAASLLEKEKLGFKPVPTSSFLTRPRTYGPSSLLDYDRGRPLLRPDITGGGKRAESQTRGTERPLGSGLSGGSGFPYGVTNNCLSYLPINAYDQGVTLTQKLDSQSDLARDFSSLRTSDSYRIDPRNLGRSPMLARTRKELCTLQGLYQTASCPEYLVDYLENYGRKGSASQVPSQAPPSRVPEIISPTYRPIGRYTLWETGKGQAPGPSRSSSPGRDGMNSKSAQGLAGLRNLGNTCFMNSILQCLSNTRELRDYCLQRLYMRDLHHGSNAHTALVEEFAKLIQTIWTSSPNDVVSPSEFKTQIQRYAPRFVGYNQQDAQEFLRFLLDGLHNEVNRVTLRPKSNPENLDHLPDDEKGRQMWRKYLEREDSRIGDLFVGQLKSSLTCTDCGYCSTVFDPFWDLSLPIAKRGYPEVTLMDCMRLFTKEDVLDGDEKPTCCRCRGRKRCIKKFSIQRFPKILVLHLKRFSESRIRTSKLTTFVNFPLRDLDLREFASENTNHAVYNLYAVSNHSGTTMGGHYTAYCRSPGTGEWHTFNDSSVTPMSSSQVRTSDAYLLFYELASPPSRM
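USP2 core (10nM final) preincubated 30min RT with compound in 20mM Tris-HCl pH 8.0, 2mM CaCl2, 2mM beta-mercaptoethanol, 0.05% CHAPS; 25nM Ub-CHOP2 plus 25nM reporter substrate added, fluorescence (Ex485/Em531) read after 60min.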
D1 agonist: activates the human D1 dopamine receptor; P21728; HEK293 T-REx D1 cells, calcium flux, agonist mode; activation, % at 2 µM; actives 1% (n = 360,000); AID 504660; in the data active = activation above about 30%
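Tetracycline-induced HEK293 TREx D1 cells, force-coupled to calcium signalling, were dye-loaded with a no-wash calcium kit. Compound was pin-added after a 10 s baseline. Fluorescence was read kinetically at 1 cycle/s for 180 s, with calcium rises flagged as agonism.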
Numbers stand for hits; 0 = inactive; ? = inconclusive; - = no result shown. Only some compounds are listed: those with a hit (about 3.9% of all), similar ones and a draw of the others. Unless noted, calls follow the shape of the dose curve; as a rule, active = well fitted inhibition curve with a large enough effect; inconclusive = small, poorly fitted or top-dose-only effect, or effect the other way; inactive = flat fitted curve, though single readings scatter.

SMILES	D1 PAM	GALK inh	Eya2 phos inh	D1 antag	USP2a block	D1 agonist
COc1ccc(CCNC(=O)C2CCC(CNS(=O)(=O)c3ccc(C)cc3)CC2)cc1OC (configuration not stated)	0	-	-	0	-	0
Oc1c(Cl)cc(Cl)cc1Sc1cc(Cl)cc(Cl)c1O	0	-	0	-55.8	0	0
COc1cccc(CNC(=O)Cn2c(=O)cc(C)c3c(C)nn(C)c32)c1OC	0	-	-	0	-	0
COC(=O)c1ccc(CSc2nnc(Nc3ccc(OC)cc3)s2)o1	0	0	0	-30	0	0
Cc1ccc(CC(=O)Nc2c(C(=O)N3CCN(c4ccccc4)CC3)oc3ccccc23)cc1	0	-	-	0	-	0
Cc1c(-c2ccc(F)cc2)nc(N)c(C#N)c1-c1ccco1	0	0	0	-33	0	0
CCn1c(SCC(=O)c2ccccc2)nnc1-c1cccc(Cl)c1	0	-	-	0	-	0
Cc1cn2c(=O)cc(COc3cccc(NC(=O)c4ccccc4Cl)c3)nc2s1	0	-	-	0	-	0
O=[N+]([O-])c1ccc(N2CCCCCC2)c([N+](=O)[O-])c1	0	0	0	-52.7	0	0
COc1ccc(-c2csc3ncnc(N4CCN(c5ccccc5O)CC4)c23)cc1	0	0	0	0	0	43.9
O=C(CCCN1CCC(NC(=O)c2ccccc2)CC1)c1ccc(Cl)cc1	0	0	0	0	0	0
COc1ccc(NC(=O)c2nc(S(=O)(=O)Cc3ccc(C)cc3)ncc2Cl)cc1	0	-	-	-38	-	0
O=C1c2ccccc2N2C(=O)c3ccccc3C2N1Cc1ccco1 (configuration not stated)	0	0	0	-50	0	0
CN(C)CCNc1ncnc2c1cnn2-c1cccc(Cl)c1	0	-	-	0	-	37.4
O=C(Cc1ccccc1)Nc1c(C(=O)N2CCN(c3ccc(F)cc3)CC2)oc2ccccc12	0	-	-	-43	-	0
O=C(NC(NNc1ccc([N+](=O)[O-])cc1)(C(F)(F)F)C(F)(F)F)c1ccc(Cl)cc1	0	0	0	-54.2	0	30.6
O=C(Nc1ccccc1)c1ccc(-c2ccccc2)s1	0	0	0	0	0	51
CC(=O)Nc1cccc(NC(=O)CSc2nccn2C2CCCC2)c1	0	-	-	0	-	0
COc1ccc(NC(=O)c2c(C(=O)Nc3ccccc3)sc3nc(C)cc(=O)n23)cc1	0	-	-	0	-	0
CCN(CC)C(=O)c1c(-c2ccccc2)oc2ccc(O)cc12	0	0	0	-31	0	0
N=c1n(CC(=O)c2ccc(Br)s2)c2ccccc2n1Cc1ccccc1	0	0	0	0	0	48.7
Cc1nc2ccn(Cc3cccs3)c(=O)c2cc1C(=O)N1CCN(c2ccccc2F)CC1	0	-	-	0	-	0
CC(=O)c1ccc(NC(=O)COCc2cc(-c3ccc(F)cc3)on2)cc1	0	-	-	0	-	0
CCN(CC)C(=O)c1sc2c(c1C)c(=O)n(CCc1ccccc1)c(=O)n2Cc1ccc(C)cc1	0	-	-	0	-	0
COc1cc(CNCCc2ccc(S(N)(=O)=O)cc2)ccc1OCc1ccc(Cl)cc1	0	0	0	0	0	0
SMILES	D1 PAM	GALK inh	Eya2 phos inh	D1 antag	USP2a block	D1 agonist
Cc1ccc(Cn2c(C)c(CNC(C)c3ccccc3)c(C(=O)O)c2C)cc1 (configuration not stated)	0	-	-	0	-	0
CCCc1ccc(S(=O)(=O)N2CCC(c3nnnn3-c3ccc(OC)cc3)CC2)cc1	0	-	-	0	-	0
Cc1cc(NC(=O)Nc2ccc(Cl)cc2)n(C(C)(C)C)n1	0	0	0	0	0	0
COc1ccc(C(=O)N2CCC(C(=O)c3ccc(F)cc3)CC2)cc1	0	0	0	0	0	0
Cc1cn2c(=O)cc(COC(=O)c3ccc(NC(=O)COc4ccc(C)c(C)c4)cc3)nc2s1	0	-	-	-36	-	0
O=[N+]([O-])c1ccc(O)c(-c2ccnc3cc(-c4ccccc4)nn23)c1	0	-	-	0	-	0
COc1ccc(/C=C2\SC(N)=NC2=O)cc1	0	0	0	0	0	0
COC(=O)CNC(=O)c1cccc(Cl)c1	0	0	0	-31.6	0	0
O=C(C1CCCN(S(=O)(=O)c2ccc(Br)cc2)C1)N1CCOCC1 (configuration not stated)	0	0	0	-53	0	0
CCOc1ccc(CNC(=O)c2ccc3c(c2)sc2nc(-c4ccc(OC)cc4)cn23)cc1	0	-	-	0	-	0
CCc1ccc(-n2c(=O)c3cccnc3n2CC(=O)Nc2cc(OC)ccc2OC)cc1	0	-	-	0	-	0
CCc1ccc(NC(=O)c2sc3nc(C)c(Cl)c(C)c3c2NC(=O)c2ccccc2)cc1	0	-	-	0	-	0
O=C(CCS(=O)(=O)c1ccc(Br)cc1)Nc1ccc(Cl)c(C(F)(F)F)c1	0	-	-	0	-	0
Cc1cc(C)c(C)c(S(=O)(=O)N2CCN(S(=O)(=O)c3ccc4c(c3)OCCO4)CC2)c1C	0	-	-	-48.5	-	0
Cc1ccc(N(CCC(=O)N2CCOCC2)S(=O)(=O)c2ccccc2)cc1	-	-	0	-55	0	0
CCCNC(=O)c1ccc2c(=O)c(O)c(-c3cccc(Br)c3)[nH]c2c1	0	0	0	-35.9	0	0
O=C(NC(=S)NCc1nc2ccccc2[nH]1)c1ccccc1F	0	0	0	0	0	0
O=C(COc1ccc(Cl)cc1Br)NNC(=O)C(=O)N1CCCCC1	0	0	0	0	0	0
COc1ccccc1N1CCN(c2nc3ccc(C)cc3n3nnnc23)CC1	0	-	-	-30	-	0
CC(=O)N1CCc2cc(S(=O)(=O)NC(Cc3ccccc3)C(=O)Nc3cc(C)ccc3C)ccc21 (configuration not stated)	0	-	-	0	-	0
COc1ccccc1NC(=O)c1c(C)cc(C)nc1SCC(=O)Nc1ccc(C)c(C)c1	0	-	-	0	-	0
CCOc1ccc(NC(=O)CSc2ccc3ccccc3n2)cc1	0	-	-	0	-	0
COc1cccc(Nc2nc3ccc(OC)cc3s2)c1	0	0	0	0	0	0

Screening results from PubChem BioAssay.
